The source of these data is PubChem BioAssay (NCI).

SMILES strings stand for the structures. This is part of a sample that, as a whole, favours compounds with a hit. Of some 83,000 tested, about 20% had one in any assay.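 For each line, cells grew in 96-well plates with the test compound present at a single concentration for 48 hours.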 Activity calls are given as the source filed them. How the source made its calls: active means growth percent below 10; inactive means the rest.

The test system of this experiment is OVCAR-4 ovarian. Put plainly: NCI-60 one-dose screen, 48 h (100 = growth as untreated, 0 = no growth, -100 = all killed). The settings on record: 10 µM unless noted.
Take `Cc1cc(C)c(S(=O)(=O)N2CCN(c3cc4c(cc3F)c(=O)c(C(=O)O)cn4C3CC3)CC2)c(C)c1`: the growth is 75.6% (inactive).

On to `CCn1cc(C(=O)O)c(=O)c2cc(F)c(N3CCN(S(=O)(=O)c4ccc(OC)c(OC)c4)CC3)cc21`, for which the growth was 110% (inactive). The result for `Cc1ccc(S(=O)(=O)OCC(=O)Nc2ccc(C(=O)O)c(O)c2)cc1` reads 86.9% (inactive); that for `O=S(=O)(c1ccccc1)n1ccc(-c2ccc3c(c2)CCO3)n1`, 70.1% (inactive).

For `Clc1ccc(-c2nc(-c3ccco3)cn3ccnc23)cc1`, the growth was 41.3% (inactive). The value for `CCn1cc(C(=O)O)c(=O)c2cc(F)c(N3CCN(S(=O)(=O)c4cccc5ccccc45)CC3)cc21` was 23.9% (inactive); that for `O=P([O-])(O)OP(=O)([O-])O.[NH-][C@H]1CCCC[C@@H]1[NH-].[OH-].[OH-].[Pt+4]` was 109% (inactive); that for `O=C(CC(O)c1ccncc1)c1ccccc1` (centres undefined) was -29.2% (active). `O=c1oc2c([nH]c3ccc4ccccc4c32)c2ccccc12`: the growth was 109% (inactive). The result for `Nc1c(C(=O)Nc2ccccc2)sc2nc3c(cc12)CCC3` reads 78.9% (inactive); that for `COc1ccc(C2CC(c3cccs3)=NN2c2ccc(S(=O)(=O)NC(=O)NCc3cccc(OC)c3)cc2)cc1` (centres undefined), 103% (inactive). As to `COc1cc(NC(=O)CSc2nc3ccc(C)cc3c(=O)n2-c2ccccc2)cc(OC)c1OC`, the growth is 68.9% (inactive). The result for `Cc1ccc(S(=O)(=O)OC2COCOC2C(OS(=O)(=O)c2ccc(C)cc2)C2OCOCC2OS(=O)(=O)c2ccc(C)cc2)cc1` (centres undefined) reads 118% (inactive); that for `CC(=O)Nc1ccc(S(=O)(=O)N2C(=O)CCC2C(=O)Nc2ccc(Br)cc2)cc1` (centres undefined), 25.5% (inactive). The value for `O=C(O)c1ccc(-n2c(=O)c3ccccc3c3ccccc3c2=O)cc1` was 119% (inactive); that for `CS(=O)(=O)N(c1cc(-c2ccc3ncnc(Nc4cccc(Cl)c4)c3c2)cnc1Cl)S(C)(=O)=O` was 43.3% (inactive); that for `CN(C)c1ncc(-c2ccc(C(F)(F)F)cc2)c(NC2CCCCCC2)n1` was 45.4% (inactive).

As to `O=S(=O)(NCCNc1cc(-c2cn(-c3ccccc3)nc2-c2ccccc2)ccn1)c1cccc2ccccc12`, the growth is 49.1% (inactive). The result for `CC/C=C\C[C@H](O)C/C=C1/C(=O)C(Cl)=C[C@@H]1C/C=C\CCCC(=O)O` reads 63.2% (inactive).

For `CC[C@H](C)[C@@H]1NC(=O)[C@H]([C@@H](C)O)NC(=O)C(Cc2ccccc2)NC(=O)[C@@H]2CCCN2C(=O)C(C(C)C)NC(=O)C(Cc2ccccc2)NC(=O)CNC(=O)[C@@H]2CCCN2C1=O` (some centres undefined), the growth is 60% (inactive). The value for `O=C(Nc1cc(C(F)(F)F)cc(C(F)(F)F)c1)Nc1ccc(OCc2nnc(-c3ccc(Cl)cc3)o2)c(F)c1` was 24% (inactive). The result for `Oc1ccc(N=Cc2ccccc2)cc1` reads 79.7% (inactive); that for `Nc1ccccc1C#C/C=C\C#Cc1cccc(O)c1`, 45% (inactive). The value for `CCn1cc(C(=O)O)c(=O)c2cc(F)c(N3CCN(S(=O)(=O)c4ccc(Cl)cc4Cl)CC3)cc21` was 129% (inactive).

For `COc1cc(CNC(=O)CSc2nc3ccccc3c(=O)n2Cc2cc(OC)c(OC)c(OC)c2)cc(OC)c1OC`, the growth is 103% (inactive). The result for `COc1cc(CCn2nnc3c(NCCCCO)ncnc32)cc(OC)c1` reads 99.2% (inactive); that for `C/C(=C\c1csc(C)n1)[C@@H]1C[C@@H]2O[C@]2(C)CCC[C@H](C)[C@H](O)[C@@H](C)C(=O)C(C)(C)[C@@H](O)CC(=O)N1`, 14.8% (inactive). The result for `COc1ccc(S(=O)(=O)N2CCN(c3cc4c(cc3F)c(=O)c(C(=O)O)cn4C3CC3)CC2)c(OC)c1` reads 101% (inactive). The result for `CC[C@]1(O)C[C@@H]2CN(Cc3c([nH]c4ccccc34)[C@@](C(=O)OC)(c3cc4c(cc3OC)N(C)[C@H]3[C@@](O)(C(=O)OC)[C@H](OC(C)=O)[C@]5(CC)[C@@H]6C[C@@H]6CN6CC[C@]43[C@@H]65)C2)C1` reads 34.9% (inactive). On to `COC1=CC(c2ccc[nH]2)=N/C1=C\c1[nH]c(C)c(C(=O)CCCCC(=O)Oc2ccc3c(c2)CCC2C3CC[C@]3(C)[C@@H](O)CC[C@@H]23)c1C` (some centres undefined), for which the growth was 48.6% (inactive). The value for `N#Cc1ncc(-c2ccc(F)c(F)c2F)c(NC2CCCCCC2)n1` was 81.1% (inactive). The result for `O=C(O)c1cn(C2CC2)c2cc(N3CCN(S(=O)(=O)c4ccc(Cl)c(Cl)c4)CC3)c(F)cc2c1=O` reads 20.8% (inactive); that for `CCCCCCCCCCCCOB(OCCCCCCCCCCCC)OCCCCCCCCCCCC`, 121% (inactive); that for `CNC(C)=O`, 104% (inactive). The value for `COc1cc2nc(N3CCC[C@@H](NC4=CC(=O)c5ccccc5C4=O)C3)nc(N)c2cc1OC` was 81.5% (inactive). For the molecule `COC(=O)[C@H]1[C@H](OC)[C@@H](OC(=O)/C=C/c2ccncc2)CC2CN3CCc4c([nH]c5cc(OC)ccc45)[C@@H]3C[C@@H]21` (some centres undefined), the growth is 60.8% (inactive). The result for `Clc1nc(-c2cccnc2)nc2sc3c(c12)CCCCCC3` reads 97.1% (inactive). The result for `O=c1oc2cc(OS(=O)(=O)c3ccc(F)cc3)ccc2c2c1CCCCC2` reads 58.1% (inactive); that for `CC(=O)C1CCC(C)=CC1=O` (centres undefined), 107% (inactive).
